# Test results published in article PMC4336329 (PLoS ONE, 2015).
# Among all 310,000 compounds or so, about 14,000 (4.5%) showed an effect of 50% or more. Effects have a minus sign here. Only a selection was taken, and strong results are over-represented in it overall.
# Target: human ether-à-go-go-related gene (hERG) potassium channel (human, UniProt Q12809)
# Assay: primary screen, population patch clamp on CHO cells stably expressing hERG; higher = less effect of the substance
# 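Further: peak tail current of the secondary pulse compared with the same well before compound.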
# human ether-à-go-go-related gene (hERG) potassium channel, sequence (Q12809 whole entry, looked up): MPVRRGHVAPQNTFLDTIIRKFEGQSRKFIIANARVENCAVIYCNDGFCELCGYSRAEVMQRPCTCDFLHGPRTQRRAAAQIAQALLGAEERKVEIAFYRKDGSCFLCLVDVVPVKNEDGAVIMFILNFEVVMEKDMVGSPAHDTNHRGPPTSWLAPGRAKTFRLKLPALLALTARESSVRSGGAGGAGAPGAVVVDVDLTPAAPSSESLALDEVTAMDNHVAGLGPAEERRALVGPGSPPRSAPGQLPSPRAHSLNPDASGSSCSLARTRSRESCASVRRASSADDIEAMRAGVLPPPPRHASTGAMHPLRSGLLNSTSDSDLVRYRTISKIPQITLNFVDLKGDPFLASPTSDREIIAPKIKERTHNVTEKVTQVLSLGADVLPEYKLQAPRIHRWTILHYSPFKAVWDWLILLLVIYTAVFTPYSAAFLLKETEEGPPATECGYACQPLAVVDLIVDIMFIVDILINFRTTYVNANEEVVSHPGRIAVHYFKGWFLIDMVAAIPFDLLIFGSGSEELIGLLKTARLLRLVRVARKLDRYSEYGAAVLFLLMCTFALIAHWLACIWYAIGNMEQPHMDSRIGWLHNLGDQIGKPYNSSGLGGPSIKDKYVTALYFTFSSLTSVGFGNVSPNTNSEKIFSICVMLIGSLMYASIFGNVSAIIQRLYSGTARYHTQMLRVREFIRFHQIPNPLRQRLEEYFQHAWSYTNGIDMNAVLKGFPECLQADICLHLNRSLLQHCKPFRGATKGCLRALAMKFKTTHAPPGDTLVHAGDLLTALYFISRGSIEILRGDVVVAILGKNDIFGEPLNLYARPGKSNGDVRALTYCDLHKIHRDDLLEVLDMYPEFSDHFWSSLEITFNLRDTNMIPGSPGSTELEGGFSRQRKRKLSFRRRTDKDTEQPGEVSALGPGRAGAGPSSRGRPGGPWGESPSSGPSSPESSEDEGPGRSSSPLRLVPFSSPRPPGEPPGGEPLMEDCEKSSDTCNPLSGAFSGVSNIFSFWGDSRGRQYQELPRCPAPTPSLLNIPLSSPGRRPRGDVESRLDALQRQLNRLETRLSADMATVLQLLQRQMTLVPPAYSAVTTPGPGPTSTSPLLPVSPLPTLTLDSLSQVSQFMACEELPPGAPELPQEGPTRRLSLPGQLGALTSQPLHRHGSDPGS
row,Structure (SMILES),"hERG current change (%, negative = inhibition) at 10uM"
1,C=CCN(CC=C)Cc1c(O)ccc2c(=O)c(-c3ccccc3)coc12,-16.9%
2,CCOc1ccc(NS(=O)(=O)c2ccc(OC)c(NC(=O)c3ccc4c(c3)OCCO4)c2)cc1,-2.7%
3,CSCC[C@H](NC(=O)c1nn(C)c(=O)c2ccccc12)c1nc2ccccc2[nH]1,-3.07%
4,Cc1cccc(NC(=O)CSc2nncn2-c2ccccn2)c1,-1.31%
5,COC(=O)/C(=C\Nc1ccccc1N)c1ncc(C(F)(F)F)cc1Cl,3.74%
6,COC(=O)c1cc(S(=O)(=O)N2CCN(c3ccc(F)cc3)CC2)c[nH]1,16.9%
7,Cc1[nH]n(-c2ccc([N+](=O)[O-])cc2)c(=O)c1C=NCC1CCCO1 (stereo not shown),0.91%
8,CCOc1ccccc1CNC(=O)c1ccc(NC(=O)C2=CSCCO2)cc1,7.72%
9,CCCCc1cc(C(=O)Cc2ccccn2)c(O)cc1O,16.9%
10,Cc1ccc(-c2csc(NC(=O)c3ccco3)n2)cc1C,-15.6%
11,CCn1c(-c2csc(C(C)C)c2)n[nH]c1=S,37.1%
12,CCOc1ccc(CCNC(=O)COC(=O)c2cccnc2OCC)cc1OCC,-1.87%
13,COc1ccc(-n2nc3c(c2NC(=O)c2cc(Br)ccc2Cl)CS(=O)C3)cc1 (stereo not shown),-43.4%
14,COc1ccc(OCC(=O)N2CCN(c3nnc(-c4ccccc4)c4ccccc34)CC2)cc1,-64.4%
15,O=C(CCC(=O)c1ccc(Br)cc1)Nc1ccc(F)cc1,23.7%
16,Cn1c(=O)n(C)c2cc(N3CCOCC3)c(NC(=O)c3cccc(Cl)c3)cc21,5.25%
17,O=C(NCCCn1ccnc1)c1ccc(Cl)s1,5.72%
18,Cc1ccc(C(C)C)c(OCC(=O)N2CCN(CC(=O)N3CCOCC3)CC2)c1,1.81%
19,CCCCCCn1cc(C(=O)O)c(=O)c2cc(F)c(N3CCCCC3)cc21,5.7%
20,CC(OCC(O)CN(C)Cc1nc2ccccc2c(=O)[nH]1)c1ccc(Cl)cc1 (stereo not shown),-34%
21,CNc1oc(/C=C/c2ccccc2)nc1C#N,8.33%
22,Cc1cc(=O)[nH]c(SCC(=O)Nc2ccc(C(=O)O)cc2)n1,5.37%
23,CCCNC(=O)c1ccc(N2CCC3(CC2)CC(c2cccc(Br)c2)=NO3)c(NC(=O)c2c(Cl)cccc2Cl)c1,5.92%

row,Structure (SMILES),"hERG current change (%, negative = inhibition) at 10uM"
1,O=C1CC(N2CCN(c3ccc(F)cc3)CC2)C(=O)N1c1ccc(F)cc1 (stereo not shown),1.07%
2,O=C(c1cc(-c2ccc(Br)cc2)n[nH]1)N1CCN(C(=O)c2ccccc2Br)CC1,-32.4%
3,Cc1ccc(S(=O)(=O)NCC(=O)OCc2cc(=O)oc3c(C)c(C)ccc23)cc1C,-16.7%
4,Cc1ccccc1NC(=O)COC(=O)Cc1ccsc1,12.7%
5,CCOCCCNC(=O)C(c1ccc(Cl)cc1)N1CCN(C(=O)c2ccco2)CC1 (stereo not shown),-0.366%
6,CCc1ccc(CNC(=O)C2Cc3cc(S(=O)(=O)N4CCCC4)ccc3N2C(C)=O)cc1 (stereo not shown),-25.9%
7,COc1ccccc1CN(C)C(=O)c1cc(-c2cc(OC)c(OC)c(OC)c2)nc2ccccc12,12.9%
8,CCC(C)CCN1C(Nc2ccccc2)=NC[C@@H]1C (stereo partly shown),-4.88%
9,COC(=O)c1c(C)n(-c2ccc(C)cc2)c2ccc(O)cc12,-3.54%
10,Cc1cc(C)cc(NC(=O)CSc2nc3c(oc4ccccc43)c(=O)n2-c2ccccc2)c1,-11.1%
11,CSCCC(NC(=O)COc1ccccc1)C(=O)OCC(=O)c1cc2ccccc2o1 (stereo not shown),8.62%
12,Cc1ccc(S(=O)(=O)N2CCC(C(=O)NCc3ccccc3Cl)CC2)cc1,-4.47%
13,O=C(c1ccco1)N1CCN(Cc2nc3cc(Cl)ccc3c(=O)[nH]2)CC1,-61.8%
14,N=c1c2c3c(sc2ncn1N)CCCCC3,-12.6%
15,CCCC12CN3CC(C)(CN(C1)C3c1ccc([N+](=O)[O-])o1)C2=O (stereo not shown),-19.6%
16,CCOCCCN(C)C1CCN(C(=O)c2oc3ccccc3c2NC(=O)c2ccc(F)cc2)CC1,-77.5%
17,Cc1cccc(Cn2cccc2/C=C2/C(=N)N3C=CSC3=NC2=O)c1,-1.72%
18,Cc1c(Br)c([N+](=O)[O-])nn1CC(=O)Nc1ccc(C(N)=O)cc1,-2.84%
19,CC(=O)N1N=C(c2ccc3nccnc3c2)CC1c1ccccc1 (stereo not shown),-34.9%
20,Cl.Fc1ccccc1CNCCC(Cc1ccccc1)c1ccc2c(c1)OCO2 (stereo not shown),-50.6%
21,CS(=O)(=O)N(CC(=O)NCc1ccc(Cl)cc1)C1CCCCC1,-26.1%
22,CCCCNC(=O)CSc1nc2cc3c(cc2c(=O)n1CCCC(=O)NCCc1ccc(OC)c(OC)c1)OCO3,1.71%
23,CC1(C)CC2CC(C)(CN2S(=O)(=O)c2ccc(F)cc2F)C1 (stereo not shown),-11.8%

row,Structure (SMILES),"hERG current change (%, negative = inhibition) at 10uM"
1,Cc1ccc(N(Cc2ccccc2)C(=O)c2cccc(S(=O)(=O)N3CCN(C)CC3)c2)cc1,-52.7%
2,COc1ccc(CN2CN(c3ccc(Cl)cc3)C(=O)N(n3cnnc3)C2)cc1,-38.6%
3,CC1Cc2ccccc2N1S(=O)(=O)c1cccc(C(=O)NC2CC2)c1 (stereo not shown),-40%
4,CCN1CCCC1CNCC(O)COc1ccc(C(C)(C)C)cc1C.O=C(O)C(=O)O (stereo not shown),-54.4%
5,Cc1ccc2nc(COc3ccc(N(C)S(=O)(=O)c4ccccc4)cc3)cc(=O)n2c1,-56%
6,Clc1ccc(SCCCCn2ccnc2)cc1,-53%
7,COc1ccc(CN2CCN(C(C)C)C(CCO)C2)cc1Cn1cncn1 (stereo not shown),34.1%
8,C/C(CC(=O)Nc1cccc(Cl)c1C)=N\NC(=O)Cc1csc(N)n1,2.42%
9,Cc1ccccc1-c1nnc(CN2CCC(C)CC2)o1.Cl,-6.6%
10,FC(F)(F)c1cc(Oc2ccc(Cl)cc2)ncc1-c1nnc(-c2ccc(Cl)cc2)o1,5.81%
11,Nc1[nH]n2c(=O)c3c(nc2c1N=Nc1ccccc1)CCCC3,-54.3%
12,Cc1cc(C)cc(NC(=O)CSc2nnc(-c3ccncc3)o2)c1,-22.8%
13,COc1ccc(-c2nnc(SCc3nnc(-c4ccccc4)o3)n2C)cc1OC,-54.3%
14,COC(=O)C1=C(c2cccc(OCc3ccccc3)c2)C[C@@H]2CC[C@H]1N2C(=O)NNCc1ccccc1,10.8%
15,CCOC(=O)C1(Cc2cccc(F)c2)CCN(CCCn2cccn2)CC1,-74.6%
16,Cl.NC(=NCc1ccccc1)NC(=O)c1nc(Cl)c(N)nc1N,-54.2%
17,O=C(c1ccccc1-n1cccc1)N1N=C(C(F)F)CC1(O)C(F)F (stereo not shown),-63.2%
18,O=C(CSc1nnc(-c2cccnc2)n1-c1ccccc1)Nc1ccccn1,-41%
19,Cl.O=C(NC1CCN(Cc2ccccc2)CC1)c1ccccc1OCc1ccccc1,-69.3%
20,Cc1cccc(-c2onc3ccc(C(=O)/C=C/N(C)C)cc23)c1,-42%
21,O=C(O)c1cccc2c(/C=N/Nc3ccccn3)c[nH]c12,-1.13%
